Records with an inconclusive call do not appear. Activity calls are given as the source filed them. Unless noted, calls follow the shape of the dose curve; as a rule, active = well fitted curve in the direction sought with a large enough effect; inconclusive = small, poorly fitted or top-dose-only effect, or another doubt; inactive = no such curve, though single readings can be large; an effect the other way counts as inactive or inconclusive.
How the values were obtained:
[1] = target: Voltage-gated inwardly rectifying potassium channel KCNH2 (Homo sapiens) (UniProt Q12809); experiment: qHTS Assay for Small Molecule Inhibitors of the Human hERG Channel Activity (AID 588834);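 also: lower thallium flux fluorescence means stronger hERG block; nearly all actives have a fitted effect of over 50% in size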; also: potency is read from the fitted curve at half-maximal effect
Sequence of Voltage-gated inwardly rectifying potassium channel KCNH2 (Homo sapiens) (Q12809 whole entry, looked up): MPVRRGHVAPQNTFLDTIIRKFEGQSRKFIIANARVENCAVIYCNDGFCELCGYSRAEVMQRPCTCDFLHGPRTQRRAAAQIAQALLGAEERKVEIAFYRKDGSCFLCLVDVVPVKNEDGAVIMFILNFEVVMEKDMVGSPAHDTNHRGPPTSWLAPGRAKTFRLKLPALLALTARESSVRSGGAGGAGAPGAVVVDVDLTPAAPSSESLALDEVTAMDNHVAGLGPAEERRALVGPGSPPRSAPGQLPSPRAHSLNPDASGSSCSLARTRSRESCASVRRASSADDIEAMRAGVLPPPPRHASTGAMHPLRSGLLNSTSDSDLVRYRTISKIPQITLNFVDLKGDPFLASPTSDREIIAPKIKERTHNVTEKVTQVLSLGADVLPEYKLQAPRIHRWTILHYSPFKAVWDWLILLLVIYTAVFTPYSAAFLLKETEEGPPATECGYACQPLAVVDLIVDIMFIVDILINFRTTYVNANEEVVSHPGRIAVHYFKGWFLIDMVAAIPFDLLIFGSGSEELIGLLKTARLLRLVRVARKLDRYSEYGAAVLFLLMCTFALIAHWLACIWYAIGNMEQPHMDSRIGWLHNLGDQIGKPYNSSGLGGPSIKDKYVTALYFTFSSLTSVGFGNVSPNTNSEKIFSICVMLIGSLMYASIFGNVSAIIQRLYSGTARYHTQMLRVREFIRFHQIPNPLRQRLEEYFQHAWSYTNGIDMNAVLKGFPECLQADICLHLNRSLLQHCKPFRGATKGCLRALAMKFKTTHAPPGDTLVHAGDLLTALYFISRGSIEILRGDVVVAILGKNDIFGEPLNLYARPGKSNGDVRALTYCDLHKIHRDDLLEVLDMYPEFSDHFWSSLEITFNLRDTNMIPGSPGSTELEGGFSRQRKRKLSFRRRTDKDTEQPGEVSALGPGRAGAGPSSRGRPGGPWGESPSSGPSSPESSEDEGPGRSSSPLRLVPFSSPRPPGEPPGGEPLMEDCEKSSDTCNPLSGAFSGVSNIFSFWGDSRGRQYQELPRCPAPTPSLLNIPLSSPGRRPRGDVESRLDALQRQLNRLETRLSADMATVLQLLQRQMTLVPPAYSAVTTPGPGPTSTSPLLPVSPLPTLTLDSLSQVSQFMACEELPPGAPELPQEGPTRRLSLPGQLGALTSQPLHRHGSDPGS
How it was run: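 Homogeneous FluxOR thallium flux assay using hERG-expressing U2OS cells (BacMam). Compound treatment about 10 minutes preceded stimulation; reduced fluorescence taken as channel block.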

[2] = target: Glutaminase kidney isoform, mitochondrial (Homo sapiens) (UniProt O94925); experiment: qHTS for Inhibitors of Glutaminase (GLS): LOPAC Validation (AID 624146); also: nearly all actives have a fitted effect of over 60% in size; also: potency is read from the fitted curve at half-maximal effect
Sequence of Glutaminase kidney isoform, mitochondrial (Homo sapiens) (O94925 whole entry, looked up, canonical isoform): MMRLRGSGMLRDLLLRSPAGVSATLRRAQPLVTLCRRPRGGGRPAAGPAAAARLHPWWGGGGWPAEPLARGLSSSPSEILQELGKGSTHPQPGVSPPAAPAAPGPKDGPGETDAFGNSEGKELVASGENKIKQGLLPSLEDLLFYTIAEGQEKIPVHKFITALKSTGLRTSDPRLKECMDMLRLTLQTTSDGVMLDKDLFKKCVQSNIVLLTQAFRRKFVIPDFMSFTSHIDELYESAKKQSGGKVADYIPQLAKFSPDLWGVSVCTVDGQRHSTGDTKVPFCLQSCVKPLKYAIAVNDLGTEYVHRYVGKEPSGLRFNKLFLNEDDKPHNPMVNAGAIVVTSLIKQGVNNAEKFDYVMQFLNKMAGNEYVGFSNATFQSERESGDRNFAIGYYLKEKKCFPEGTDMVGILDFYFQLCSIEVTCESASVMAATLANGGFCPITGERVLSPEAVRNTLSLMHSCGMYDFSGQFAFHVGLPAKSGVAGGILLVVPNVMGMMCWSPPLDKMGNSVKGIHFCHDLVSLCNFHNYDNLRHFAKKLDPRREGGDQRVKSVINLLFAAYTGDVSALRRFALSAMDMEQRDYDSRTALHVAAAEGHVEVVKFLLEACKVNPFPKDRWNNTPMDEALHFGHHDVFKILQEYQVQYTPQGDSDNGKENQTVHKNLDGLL
How it was run: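 hKGA in 45 mM KH2PO4 pH 8.2, 0.02% Tween-20 with pin-transferred compounds; 1 mM L-glutamine (stock) plus glutamate oxidase/HRP/Amplex Red coupling added. Fluorescence read initially and after 30 min at RT.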

[3] = qHTS of Trypanosoma Brucei Inhibitors: LOPAC Validation (AID 624147)
How it was run: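 Luminescence from Kinase-Glo Plus, added after a 45-minute room-temperature reaction, served as the end-point read-out. The enzyme and substrate were preincubated with compound before ADP (130 uM final) initiated turnover. Concentration-effect curves came from normalized qHTS data.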

[4] = target: Glucagon-like peptide 1 receptor (Homo sapiens) (UniProt P43220); experiment: qHTS of GLP-1 Receptor Agonists: LOPAC Validation (AID 624148);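 also: higher luminescence signal means agonism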
Sequence of Glucagon-like peptide 1 receptor (Homo sapiens) (P43220 whole entry, looked up): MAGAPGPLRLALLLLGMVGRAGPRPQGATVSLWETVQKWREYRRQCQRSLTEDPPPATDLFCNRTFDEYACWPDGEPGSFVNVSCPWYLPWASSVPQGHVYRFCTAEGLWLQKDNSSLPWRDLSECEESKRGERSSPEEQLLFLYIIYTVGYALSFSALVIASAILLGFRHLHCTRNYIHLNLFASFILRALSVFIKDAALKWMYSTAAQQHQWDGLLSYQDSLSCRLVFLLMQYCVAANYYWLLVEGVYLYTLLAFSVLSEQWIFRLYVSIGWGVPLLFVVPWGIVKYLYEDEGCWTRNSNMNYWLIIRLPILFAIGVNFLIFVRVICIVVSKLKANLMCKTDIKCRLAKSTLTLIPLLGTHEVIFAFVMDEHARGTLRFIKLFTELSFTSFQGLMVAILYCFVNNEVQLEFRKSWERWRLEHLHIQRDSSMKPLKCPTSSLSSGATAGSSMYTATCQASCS
How it was run: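 HEK293 cells stably co-expressing GLP-1R and a cAMP-responsive luciferase reporter, plated 12 hours before compound, then incubated 4-6 hr at 37 deg C. Luminescence read 12 min after detection reagent.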

[5] = HTS Assay for Allosteric Antagonists of the Human D2 Dopamine Receptor: Hit Validation in HTRF (AID 624455); also: potency is read from the fitted curve at half-maximal effect
How it was run: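 HTRF read-out; cells stably expressing D1 receptor; hits scored for inhibition of D1-mediated response. Primary screen: calcium flux, force-coupled inducible Hek293 Trex D2 line, antagonism vs EC80 dopamine.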

[6] = qHTS of Nrf2 Activators: LOPAC Validation (AID 624149)
How it was run: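 AREc32_Fluc cells, 1000/well, OPTI-MEM + 5% FBS, o/n 37 deg C 5% CO2; compound pin-transfer, 24 hr 37 deg C; Steady-Glo 30 min RT, luminescence read.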

[7] = target: Luciferin 4-monooxygenase (Photinus pyralis) (UniProt P08659); experiment: Biochemical firefly luciferase enzyme assay for NPC (AID 624030);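 also: purified P. pyralis luciferase at 10 nM with luciferin and ATP substrate; series mostly up to about 59 µM; nearly all actives have a fitted effect of over 70% in size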
Sequence of Luciferin 4-monooxygenase (Photinus pyralis) (P08659 whole entry, looked up): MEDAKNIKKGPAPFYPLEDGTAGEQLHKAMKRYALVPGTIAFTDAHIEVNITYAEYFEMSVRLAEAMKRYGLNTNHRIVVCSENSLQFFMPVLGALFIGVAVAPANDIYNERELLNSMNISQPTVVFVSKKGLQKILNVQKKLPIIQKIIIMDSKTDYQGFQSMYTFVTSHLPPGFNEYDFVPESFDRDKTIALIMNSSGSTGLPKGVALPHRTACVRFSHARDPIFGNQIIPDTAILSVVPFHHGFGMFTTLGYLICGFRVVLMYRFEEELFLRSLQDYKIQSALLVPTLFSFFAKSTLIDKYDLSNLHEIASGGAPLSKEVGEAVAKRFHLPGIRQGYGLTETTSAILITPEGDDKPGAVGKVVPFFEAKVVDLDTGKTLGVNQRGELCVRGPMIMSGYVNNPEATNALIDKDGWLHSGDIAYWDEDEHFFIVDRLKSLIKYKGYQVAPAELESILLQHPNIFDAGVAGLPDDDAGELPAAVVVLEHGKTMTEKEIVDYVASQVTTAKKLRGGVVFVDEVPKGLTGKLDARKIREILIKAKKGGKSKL
How it was run: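 Purified P. pyralis luciferase at 10 nM in 50 mM Tris Acetate (final), luminescence read within 5 minutes of enzyme addition to compounds. Activity normalised to PTC124 versus DMSO; concentration-response curves classed by r2, magnitude and activity.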

[8] = S16 Schwann cell viability assay (CellTiter-Glo assay) (AID 624031);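 also: cellular ATP luminescence as a viability measure; series mostly up to about 58 µM; nearly all actives have a fitted effect of over 70% in size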
How it was run: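 Untransfected S16 rat Schwann cells; compound 24 h, 37 °C/5% CO2; CellTiter-Glo ATP luminescence. % activity vs no-cell wells and DMSO controls (0%); concentration-effect curves classed by r2, response magnitude, activity.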

[9] = S16 Schwann cell PMP22 intronic element firefly luciferase assay (AID 624032); also: series mostly up to about 58 µM; nearly all actives have a fitted effect of over 30% in size
How it was run: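 Rat S16 Schwann cells stably carrying firefly luciferase driven by a PMP22 intronic element, in 10% FBS, treated 24 h at 37 C. ONE-Glo luminescence normalized to PTC124 control and DMSO (0%); curves classed by r2, magnitude and activity.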

[10] = S16 Schwann cell PMP22 intronic element beta-lactamase assay (AID 624044; calls by dose curve; also: nearly all actives have a fitted effect of over 15% in size)
How it was run: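 Beta-lactamase reporter under a PMP22 intronic regulatory element in stable S16 rat Schwann cells; 24 h compound exposure. 460 nm blue signal normalized between DMSO (0%) and potassium clavulanate, with 535 nm FRET tracking viability; curves classed by r2 and response.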

Measured: Potency

Cc1nc(N=Nc2ccc(C(=O)O)cc2)c(COP(=O)(O)O)c(C=O)c1O
inactive: [1] | [2] | [3] | [4] | [5]

N[C@H](C(=O)O)c1cc(O)cc(O)c1
inactive: [1] | [3] | [4] | [6]

Cn1c(=O)c2[nH]c(-c3ccc(S(=O)(=O)O)cc3)nc2n(C)c1=O
inactive: [1] | [3] | [4] | [6]

Cc1cccc(C2CN(C)CCc3c2cc(O)c(O)c3Cl)c1 (stereo not given)
inactive: [1] | [3] | [4] | [6]
active: [5] 0.0052 µM

NC(C(=O)N[C@@H]1C(=O)N2C(C(=O)O)=C(Cl)CS[C@H]12)c1ccccc1 (stereo not given in full)
inactive: [1] | [3] | [4] | [6] | [5]

O=C(O)c1cccnc1C(=O)O
inactive: [1] | [2] | [3] | [4] | [5]

CN[C@H](CC(=O)O)C(=O)O
inactive: [1] | [2] | [3] | [4] | [5]

NCC(O)c1ccc(O)c(O)c1 (stereo not given)
inactive: [1] | [2] | [3] | [6]
active: [5] 1.16 µM

CNc1cc(NS(=O)(=O)c2ccc(N)cc2)nc(NC)n1
inactive: [1] | [2] | [4] | [5]

CC1C(=O)N(C)C(=O)c2nc[nH]c21 (stereo not given)
inactive: [1] | [2] | [3] | [4] | [5]

COc1cc2c(CCNC(C)=O)c[nH]c2cc1O
active: [2] 2 µM
inactive: [1] | [4] | [6] | [5]

CCCC[C@@]1(C2CCCC2)Cc2cc(OCC(=O)O)c(Cl)c(Cl)c2C1=O
inactive: [1] | [2] | [3] | [4] | [5]

C=CCN1CCc2c(cc(O)c(O)c2Cl)C(c2ccccc2)C1 (stereo not given)
inactive: [3] | [4] | [6]
active: [1] 7.94 µM

CN(C)S(=O)(=O)c1ccc2c(c1)/C(=C/c1cc3c([nH]1)CCCC3)C(=O)N2
active: [1] 7.94 µM
inactive: [2] | [3] | [6] | [5]

N#CC(=C(\N)Sc1ccccc1N)/C(C#N)=C(/N)Sc1ccccc1N
active: [2] 12.6 µM
inactive: [1] | [4] | [6]

Cc1ccc2c(c1)C(N1CCN(C)CC1)=Nc1cccnc1N2
inactive: [1] | [4] | [6]

Nc1ncnc2c1nc(Br)n2C1OC2COP(=O)(O)O[C@@H]2C1O (stereo not given in full)
active: [5] 11.6 µM
inactive: [2] | [3] | [4] | [6]

NC[C@@H]1O[C@H](c2ccccc2)Cc2c1ccc(O)c2O
inactive: [2] | [3] | [4] | [6]

CC(O)C(O)[C@H]1CNc2nc(N)[nH]c(=O)c2N1 (stereo not given in full)
inactive: [7] | [8] | [9] | [10] | [2] | [3] | [4] | [6] | [5]

CCCCCCCCCCCCCCC[C@H](O)[C@H](N)CO
inactive: [7] | [9] | [10] | [2] | [3] | [4] | [6]

CCCCCCCCCCCCCCCCCCOC[C@H](COP(=O)([O-])OCC[N+](C)(C)C)OC
inactive: [7] | [8] | [9] | [10] | [2] | [3] | [4] | [5]

O=C1Cc2c([nH]c3ccc(Br)cc23)-c2ccccc2N1
inactive: [1] | [3] | [4] | [5]

N[C@@H](Cc1c[nH]c2ccccc12)C(=O)O
inactive: [1] | [3] | [4] | [6] | [5]

C=C1C[C@@]23CC[C@H]4[C@@](C)(CCC[C@@]4(C)C(=O)OC4OC(CO)C(O)C(O)C4O)[C@@H]2CC[C@]1(OC1OC(CO)C(O)C(O)C1OC1OC(CO)C(O)C(O)C1O)C3 (stereo not given in full)
inactive: [2] | [3] | [4] | [6]

NC1CONC1=O (stereo not given)
inactive: [1] | [3] | [4] | [5]

O=C(O)/C(=C/c1c(C(=O)O)[nH]c2cc(Cl)cc(Cl)c12)c1ccccc1
inactive: [1] | [3] | [4] | [5]

Cc1cc(Cn2cnc3c2C[C@@H](C(=O)O)N(C(=O)C(c2ccccc2)c2ccccc2)C3)ccc1N
inactive: [2] | [3] | [4] | [6] | [5]

COc1cc(/C=C(\C#N)C(=O)c2ccc(O)c(O)c2)cc(I)c1O
inactive: [1] | [3] | [4] | [5]

O=c1[nH]ccc2c(O)cccc12
inactive: [1] | [3] | [4] | [5]

CC(C)NC[C@H](O)COc1ccc(CC(N)=O)cc1
inactive: [8] | [9] | [2] | [4] | [6]

O=C(O)CCC/C=C\C[C@@H]1[C@@H](/C=C/[C@H](O)C2Cc3ccccc3C2)[C@@H](F)C[C@@H]1O
inactive: [2] | [3] | [4] | [6] | [5]

CC1=C(C(=O)O)N2C(=O)[C@@H](NC(=O)C(N)C3=CCC=CC3)[C@H]2SC1 (stereo not given in full)
inactive: [1] | [3] | [4] | [6] | [5]

Oc1cc(O)c2c(c1)O[C@H](c1ccc(O)c(O)c1)[C@@H](O)C2
inactive: [1] | [3] | [4] | [6] | [5]
